Results: PubChem BioAssay (NCATS)
Values joined by “and” are separate entries in the source; they are usually repeats but may differ in a detail not shown here. Equal entries are not always repeated. Inconclusive results are not listed. A call without a number means that no potency is given here. Active and inactive are the calls of the source. Unless noted, calls follow the shape of the dose curve; as a rule, active = well fitted curve in the direction sought with a large enough effect; inconclusive = small, poorly fitted or top-dose-only effect, or another doubt; inactive = no such curve, though single readings can be large; an effect the other way counts as inactive or inconclusive.

Assays:
[1] = qHTS assay for measurement of the activity of small molecule inhibitors on Zika virus induced Caspase-3 activity in human iPSC derived neural progenitor cells (hNPCs) (AID 1224857); also: nearly all actives have a fitted effect of over 65% in size
How it was run: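 In medium with heparin 2 ug/ml and cyclopamine 2 uM, hNPCs (350 cells/well) received compound for one hour and then Zika virus at 2 FFU/cell; caspase activity was measured by Caspase-Glo 3/7 luminescence 6 h post-infection.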

[2] = qHTS assay for measurement of the activity of small molecule inhibitors on Zika virus induced Caspase-3 activity in human astrocytoma cells (AID 1224859)
How it was run: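 A cell-based luminescent caspase-3/7 assay used SNB-19 cells infected with ZIKV (2 FFU/cell) for 6 h following 1 h compound pretreatment.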

[3] = qHTS assay to identify small molecule inhibitors of chordoma cells - UCH-1 (AID 1259355); also: nearly all actives have a fitted effect of over 55% in size; also: potency is read from the fitted curve at half-maximal effect; series mostly up to about 46 µM
How it was run: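 Cells (800/well) were seeded and left overnight at 37 C, 5% CO2, then treated with drugs at 15 concentrations plus a combination mix of auranofin, camptothecin, doxorubicin, rubitecan and topotecan. Viability after 48hr was read by CellTiter-Glo luminescence.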

[4] = qHTS assay to identify small molecule inhibitors of chordoma cells - UCH-2 (AID 1259356); also: potency is read from the fitted curve at half-maximal effect
[5] = P-glycoprotein substrates identified in KB-8-5-11 adenocarcinoma cell line, qHTS therapeutic library screen (AID 1346987); also: nearly all actives have a fitted effect of over 65% in size; also: potency is read from the fitted curve at half-maximal effect
How it was run: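 KB-8-5-11: colchicine-selected sub-line of KB-3-1 over-expressing P-gp; assay medium lacked colchicine. 72 h drug exposure at 37 degree C, CellTiter-Glo.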

[6] = Natriuretic polypeptide receptor (hNpr1) antagonism - Pilot counterscreen GloSensor control cell line (AID 1347045; calls by dose curve; also: series mostly up to about 38 µM)
How it was run: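 HEK293 cells carrying the GloSensor cGMP sensor (GIP/pGS-40F) were loaded with 2% GloSensor reagent for 2 h, exposed to compounds for 30 min, and then stimulated with 50 uM sodium nitroprusside for 20 min at room temperature.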

[7] = target: Atrial natriuretic peptide receptor 1 (Homo sapiens) (UniProt P16066); test: Natriuretic polypeptide receptor (hNpr1) antagonism - Pilot screen (AID 1347049; calls by dose curve;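 also: agonist-evoked cGMP luminescence read 20 min after hNppA addition; series mostly up to about 58 µM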)
How it was run: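 HEK293 cells expressing hNpr1 and GloSensor cGMP luciferase, 1500/well, loaded with 2% GloSensor reagent 2 h, compound 30 min at room temperature; luminescence read before and 20 min after 0.1 nM hNppA stimulation.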

[8] = target: Atrial natriuretic peptide receptor 2 (Homo sapiens) (UniProt P20594); test: Natriuretic polypeptide receptor (hNpr2) antagonism - Pilot subtype selectivity assay (AID 1347050; calls by dose curve)
How it was run: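 HEK293 cells expressing hNpr2 and a GloSensor cGMP luciferase sensor, 1500/well, preloaded 2 h with 2% GloSensor reagent, compound 30 min, then 1 nM hNppC for 20 min. Antagonism from luminescence after versus baseline pre-read; LOPAC in 1:5 titrations.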

[9] = NS1 protein of Zika virus - qHTS assay to identify small molecule inhibitors in human HEK 293 cells (AID 1347053); also: series mostly up to about 46 µM; nearly all actives have a fitted effect of over 55% in size
How it was run: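 Following 20 h seeding, HEK 293 cells took compound, then 1 h later ZIKV MR766 (MOI = 0.5). Incubation ran 24 h at 37 C before TR-FRET detection of NS1; a drop in signal indicates inhibition.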

Chain of Atrial natriuretic peptide receptor 2 (Homo sapiens) (P20594 whole entry, looked up): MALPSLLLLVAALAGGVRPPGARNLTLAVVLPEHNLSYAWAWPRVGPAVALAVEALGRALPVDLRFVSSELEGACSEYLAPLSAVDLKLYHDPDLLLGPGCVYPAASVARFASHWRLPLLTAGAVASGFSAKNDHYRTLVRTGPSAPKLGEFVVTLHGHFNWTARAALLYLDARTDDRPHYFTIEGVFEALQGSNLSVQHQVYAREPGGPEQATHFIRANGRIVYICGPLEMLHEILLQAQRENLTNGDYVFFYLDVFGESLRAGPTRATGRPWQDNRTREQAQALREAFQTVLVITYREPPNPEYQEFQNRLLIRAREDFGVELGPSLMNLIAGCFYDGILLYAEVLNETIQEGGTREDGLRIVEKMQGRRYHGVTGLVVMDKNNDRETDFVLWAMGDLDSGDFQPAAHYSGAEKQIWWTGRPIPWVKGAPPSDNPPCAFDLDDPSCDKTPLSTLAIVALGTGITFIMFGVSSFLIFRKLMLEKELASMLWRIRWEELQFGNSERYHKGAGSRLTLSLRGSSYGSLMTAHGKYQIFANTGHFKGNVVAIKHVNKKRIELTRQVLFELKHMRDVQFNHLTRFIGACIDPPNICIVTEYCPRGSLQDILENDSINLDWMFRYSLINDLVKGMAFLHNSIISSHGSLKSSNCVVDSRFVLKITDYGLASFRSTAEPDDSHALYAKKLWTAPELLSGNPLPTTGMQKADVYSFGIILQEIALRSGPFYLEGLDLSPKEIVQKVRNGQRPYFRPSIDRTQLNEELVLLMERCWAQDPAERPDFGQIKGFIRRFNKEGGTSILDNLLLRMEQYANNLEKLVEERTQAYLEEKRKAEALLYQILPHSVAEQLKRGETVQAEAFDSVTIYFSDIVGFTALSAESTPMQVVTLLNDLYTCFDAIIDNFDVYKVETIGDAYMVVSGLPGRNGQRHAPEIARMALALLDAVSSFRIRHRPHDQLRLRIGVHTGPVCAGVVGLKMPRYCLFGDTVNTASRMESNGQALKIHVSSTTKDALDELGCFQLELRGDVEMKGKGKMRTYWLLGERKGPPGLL
Chain of Atrial natriuretic peptide receptor 1 (Homo sapiens) (P16066 whole entry, looked up): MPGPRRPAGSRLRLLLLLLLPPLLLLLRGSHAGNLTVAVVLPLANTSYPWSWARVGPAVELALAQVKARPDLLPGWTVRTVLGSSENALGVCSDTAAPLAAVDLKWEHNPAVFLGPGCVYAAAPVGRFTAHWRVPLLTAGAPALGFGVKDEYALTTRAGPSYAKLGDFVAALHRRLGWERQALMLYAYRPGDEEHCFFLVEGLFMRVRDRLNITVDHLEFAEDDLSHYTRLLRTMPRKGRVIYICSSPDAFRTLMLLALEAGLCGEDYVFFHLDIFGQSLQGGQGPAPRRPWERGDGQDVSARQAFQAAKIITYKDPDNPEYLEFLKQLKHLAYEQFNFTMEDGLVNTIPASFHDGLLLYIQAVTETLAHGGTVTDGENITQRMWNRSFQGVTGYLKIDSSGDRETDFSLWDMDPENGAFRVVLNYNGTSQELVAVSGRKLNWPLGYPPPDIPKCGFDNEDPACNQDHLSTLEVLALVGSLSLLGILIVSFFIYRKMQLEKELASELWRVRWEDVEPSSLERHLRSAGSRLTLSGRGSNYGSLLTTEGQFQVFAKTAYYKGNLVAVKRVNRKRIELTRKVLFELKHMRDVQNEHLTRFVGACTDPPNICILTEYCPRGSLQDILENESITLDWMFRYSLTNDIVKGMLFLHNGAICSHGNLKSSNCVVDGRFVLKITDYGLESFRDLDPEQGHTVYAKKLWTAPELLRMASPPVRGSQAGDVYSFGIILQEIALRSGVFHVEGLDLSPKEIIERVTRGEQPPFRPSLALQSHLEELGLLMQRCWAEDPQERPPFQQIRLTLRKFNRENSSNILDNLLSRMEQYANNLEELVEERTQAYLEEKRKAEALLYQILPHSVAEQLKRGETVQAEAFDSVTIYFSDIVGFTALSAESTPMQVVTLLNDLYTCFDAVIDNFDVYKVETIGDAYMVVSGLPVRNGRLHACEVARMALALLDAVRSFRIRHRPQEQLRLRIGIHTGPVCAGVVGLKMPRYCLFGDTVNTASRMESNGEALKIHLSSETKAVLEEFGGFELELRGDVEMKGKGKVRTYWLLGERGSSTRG

| Compound | Potency [1] | outcome [2] | Potency [3] | Potency [4] | Potency [5] | Potency [6] | Potency [7] | Potency [8] | Potency [9] |
| --- | --- | --- | --- | --- | --- | --- | --- | --- | --- |
| NCC(O)c1ccc(O)cc1 (stereo unspecified) | inactive | inactive | inactive | inactive | inactive | inactive | inactive | inactive | inactive |
| CCCN1CCC[C@@H]2Cc3nc(N)ncc3C[C@H]21 | inactive | inactive | inactive | inactive | inactive | inactive | inactive | inactive | inactive |
| CC1NCCOC1c1ccccc1 (stereo unspecified) | inactive | inactive | inactive | inactive | inactive |  |  |  | inactive |
| CCC1(C2=NCCN2)Cc2ccccc2O1 (stereo unspecified) | inactive | inactive | inactive | inactive | inactive | inactive | inactive | inactive | inactive |
| O=c1oc2ccccc2c(O)c1C(CC(O)c1ccc(-c2ccc(Br)cc2)cc1)c1ccccc1 (stereo unspecified) | inactive | inactive | inactive | inactive | inactive |  |  |  | inactive |
| CC(C)(C)CC(C)(C)c1ccc(O)cc1 | inactive | inactive | inactive | inactive | inactive |  |  |  | inactive |
| CC(=O)[C@H]1CC[C@H]2[C@@H]3CC[C@H]4C[C@](C)(O)CC[C@]4(C)[C@H]3CC[C@]12C | inactive | inactive | inactive | inactive | inactive | inactive |  | inactive | inactive |
| Cc1cccc(C)c1NC1=NCCCS1 | inactive | inactive | inactive | inactive | inactive | inactive |  | inactive | inactive |
| Cc1ccc2c(c1)C1CN(C)CCC1N2 (stereo unspecified) | inactive | inactive | inactive | inactive | inactive |  |  |  | inactive |
| C[C@H]1O[C@@H](O[C@H]2[C@@H](O)C[C@H](O[C@H]3[C@@H](O)C[C@H](O[C@H]4CC[C@@]5(C)[C@H](CC[C@@H]6[C@@H]5CC[C@]5(C)[C@@H](C7=CC(=O)OC7)CC[C@]65O)C4)O[C@@H]3C)O[C@@H]2C)C[C@H](O)[C@@H]1O | inactive | inactive | 112 nM (active) | 46.1 nM (active) | 65.1 nM (active) and 76.9 nM (active) |  |  |  | inactive |
| C=C1CC[C@@]2(O)[C@H]3Cc4ccc(O)c5c4[C@@]2(CCN3CC2CC2)[C@H]1O5 | inactive | inactive | inactive | inactive | inactive |  |  |  |  |
| Nc1ccncc1 | inactive | inactive | inactive | inactive | inactive | inactive | inactive | inactive | inactive |
| Cc1ccc(S(=O)(=O)N[C@@H](CCCCN)C(=O)CCl)cc1 | inactive | inactive | inactive | inactive | inactive | inactive | inactive | inactive | inactive |
| Oc1ccccc1-c1ccccc1 | inactive | inactive | inactive | inactive | inactive |  |  |  | inactive |
| N#CC(C#N)=Cc1ccc(O)c(O)c1 | inactive | inactive | inactive | inactive | inactive | inactive | inactive | inactive | inactive |
| COc1ccccc1N1CCNCC1 | inactive | inactive | inactive | inactive | inactive | inactive | inactive | inactive | inactive |
| CCOC(=O)C1(c2ccccc2)CCN(CCC(C#N)(c2ccccc2)c2ccccc2)CC1 | inactive | inactive | inactive | inactive | 9.2 µM (active) and 15.8 µM (active) |  |  |  |  |
| C[C@]12C/C(=C/O)C(=O)C[C@@H]1CC[C@@H]1[C@@H]2CC[C@@]2(C)[C@H]1CC[C@]2(C)O | inactive | inactive | inactive | inactive | inactive |  |  |  | inactive |
| CCn1cc(C(=O)O)c(=O)c2ccc(C)nc21 | inactive |  |  |  |  |  |  |  |  |
| O=C(NC(O)C(Cl)(Cl)Cl)NC(O)C(Cl)(Cl)Cl (stereo unspecified) | inactive | inactive | inactive | inactive | inactive |  |  |  | inactive |
| NP(N)(=O)NC(=O)c1ccc(F)cc1 | inactive | inactive | inactive | inactive | inactive |  |  |  | inactive |
| CCC1C(=O)OCC1Cc1cncn1C (stereo unspecified) | inactive |  |  |  |  |  |  |  |  |
| CCCC1CCCCN1 (stereo unspecified) | inactive | inactive | inactive | inactive | inactive |  |  |  | inactive |
